sEH inh – soluble epoxide hydrolase (human) inhibition | inhibition, % at 2 µM | recombinant human sEH enzymatic activity assay | P34913 | 91,000 tested, 0.34% active; in the data active = inhibition above about 80%
Target sequence (P34913 whole entry, looked up): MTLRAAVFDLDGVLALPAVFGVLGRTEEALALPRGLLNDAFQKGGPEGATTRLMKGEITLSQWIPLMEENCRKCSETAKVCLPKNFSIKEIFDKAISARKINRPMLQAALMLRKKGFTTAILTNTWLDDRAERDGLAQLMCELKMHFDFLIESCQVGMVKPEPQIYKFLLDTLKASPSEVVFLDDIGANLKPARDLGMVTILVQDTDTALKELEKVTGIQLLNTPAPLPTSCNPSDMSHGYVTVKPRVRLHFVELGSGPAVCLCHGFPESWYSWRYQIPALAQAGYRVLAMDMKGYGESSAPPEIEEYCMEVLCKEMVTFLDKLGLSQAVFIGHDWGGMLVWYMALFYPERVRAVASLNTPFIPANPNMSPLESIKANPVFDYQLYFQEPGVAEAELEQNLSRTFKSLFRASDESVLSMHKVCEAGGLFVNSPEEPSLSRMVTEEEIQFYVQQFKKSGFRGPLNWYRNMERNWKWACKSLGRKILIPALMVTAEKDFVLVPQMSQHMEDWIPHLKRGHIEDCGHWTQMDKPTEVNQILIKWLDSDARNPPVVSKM
CYP2C9 inhib – inhibitors of human CYP2C9 | 96,000 tested, 20% active | P11712 | inhibition, % at 5 µM | CYP2C9 Supersomes, luciferin-H conversion, luminescence;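 active = blocking of liver enzyme CYP2C9 beyond about 50% at 5 µM, limit read from the data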
sEH act – increases human soluble epoxide hydrolase activity; 91,000 tested, 0.04% active; P34913; purified human sEH enzymatic activity, activator screen; activation, % at 2 µM; AID 717; in the data active = activation above about 37%
CYP2C19 inh – blocks human cytochrome P450 2C19 | P33261 | CYP2C19 Supersomes, luciferin-H EGE luminescence, 30 min | inhibition, % at 5 µM | 96,000 tested, 21% active | AID 778;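 active = CYP2C19 inhibition above a set limit at 5 µM in the primary screen, cut at about 50% in these data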;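 also: plate controls were negative control wells for no effect and 2.5 mM tranylcypromine positive control for full effect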
CYP2C19 activ – cytochrome P450 2C19 (human) activation; P33261; recombinant CYP2C19, luciferin-H EGE luminescence; stronger effect = higher value; 0 = fully inhibited enzyme, 1 = untreated enzyme; activation factor at 5 µM; 96,000 tested, under 10 active;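 active = activation factor of at least 2 at 5 µM in the primary screen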;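 also: 0 = wells with 2.5 mM tranylcypromine and 1 = vehicle-only wells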
CYP2C9 act – activators of human CYP2C9; P11712; recombinant CYP2C9, luciferin-H conversion, luminescence; stronger effect = higher value; factor 1 = untreated enzyme, 0 = blocked; activation factor at 5 µM; 96,000 tested, 1.4% active; AID 1024;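 active = activation factor of 2 or more for CYP2C9 at a 5 µM dose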;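 also: 0 = sulfaphenazole-blocked wells and 1 = vehicle-only wells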
Numbers without * were called inactive; · = not tested or not shown. An excerpt weighted towards active compounds, which were near 27% of everything screened.

SMILES	sEH inh	CYP2C9 inhib	sEH act	CYP2C19 inh	CYP2C19 activ	CYP2C9 act
CCCN(CCC)C(=O)C1CCN(c2cc(C)nc3c(-c4ccc(OC)c(OC)c4)c(C)nn23)CC1	6.3	51.3*	-6.4	48.3	0.5	0.5
O=C(O)CCCCCNC(=O)c1ccccc1Br	0.3	16.1	0.3	28.1	0.7	0.8
O=C1c2ccccc2-c2onc3ccc(NCc4ccco4)c1c23	·	87.9*	·	55.2*	0.4	0.1
Cc1cccc(NC(=O)CCc2c(C)nc3ncnn3c2C)n1	2.6	-9.4	-1.7	-9.0	1.1	1.1
CCN(CC)Cc1nc2c(c(=O)[nH]1)C1(CCCC1)Cc1ccccc1-2	6.8	86.7*	-6.4	47.4	0.5	0.1
CCN1CC=C2C(C1)C(c1ccc(Cl)s1)C(C#N)=C(N)C2(C#N)C#N (stereo not drawn)	2.8	92.9*	-4.0	70.5*	0.3	0.1
O=C(N/N=C\c1ccc(Cl)s1)c1cccs1	94.4*	32.2	-94.5	9.2	0.9	0.7
Cc1nc(Nc2nc(=O)c3ccccc3n2C)nc2c(C)cccc12	-1.9	·	4.7	·	·	·
Cn1c(SCc2nc(-c3ccccc3)no2)nnc1-c1ccco1	-11.5	13.5	10.9	30.0	0.7	0.9
CC(C)CC(=O)NCc1ccc(F)cc1	9.3	13.2	-6.2	22.3	0.8	0.9
O=C(NCCc1ccccc1)C(=O)N/N=C/c1ccccc1C(F)(F)F	4.3	-3.8	-4.0	-17.6	1.2	1
O=C(NCCOc1ccccc1)c1cncc(Br)c1	0.3	32.3	1.1	84.0*	0.2	0.7
O=C(COC(=O)C1=COCCO1)Nc1ccc(Oc2ccccc2)cc1	17.7	89.8*	-17.9	82.2*	0.2	0.1
Cc1ccc(S(=O)(=O)c2c(C)cc(C)nc2Cl)cc1	-18.0	-70.5	20.7	94.3*	0.1	1.7
CCOc1ccc(C2CC(c3ccc(Br)cc3)Nc3nc(N)nn32)cc1 (stereo not drawn)	11.4	·	-7.5	·	·	·
O=C(CSc1ncn[nH]1)NC1CC2CCC1C2 (stereo not drawn)	9.3	1.4	-6.8	53.2*	0.5	1
CCSCCOC(=O)C1=C(C)NC(=O)NC1c1cc(OC)ccc1OC (stereo not drawn)	·	32.5	·	39.1	0.6	0.7
Cc1ccccc1N(CC(=O)NCCc1ccccc1)C(=O)c1ccc(N2CCCC2)nc1	8.1	95.0*	-10.3	56.9*	0.4	0.1
O=C(CSc1nnnn1Cc1ccccc1)Nc1ccc2c(c1)OCO2	32.4	39.4	-33.1	31.8	0.7	0.6
c1ccc2c(Oc3ccc4c(c3)OCO4)nncc2c1	·	5.3	·	62.2*	0.4	0.9
COc1ccc(NS(=O)(=O)c2ccc(NC(=O)c3cnn4c(C(F)F)cc(-c5ccc(C)cc5)nc34)cc2)cc1	-9.2	60.0*	15.8	17.3	0.8	0.4
COc1ccc(S(=O)(=O)Nc2cc(C(=O)NCCC(C)C)ccc2N2CCOCC2)cc1	·	60.6*	·	45.5	0.5	0.4
O=C(NCc1ccncc1)c1cccc(Cn2cc(Br)cn2)c1	·	89.9*	·	88.3*	0.1	0.1
S=c1oc(-c2ccncc2)nn1CCc1ccncc1	3.1	85.2*	-5.2	98.8*	0	0.1
C=CCN1C(=O)C(O)(CC(=O)c2ccc(OC)cc2OC)c2cc(Br)ccc21 (stereo not drawn)	13.4	81.5*	-10.1	63.0*	0.4	0.2
SMILES	sEH inh	CYP2C9 inhib	sEH act	CYP2C19 inh	CYP2C19 activ	CYP2C9 act
Cc1sc2ncnc(NCC(c3ccco3)N(C)C)c2c1C (stereo not drawn)	4.2	·	-2.7	·	·	·
CCC(=O)N1CCc2cc(Br)cc(S(=O)(=O)CCC(=O)NCCc3ccccc3)c21	7.3	71.5*	-9.4	29.1	0.7	0.3
COC(=O)c1cccc(NC(=O)c2cc3sccc3n2C)c1	9.5	53.4*	-8.9	77.1*	0.2	0.5
Cn1ncc(C#N)c1NC(=O)c1cc(-c2ccccc2Cl)on1	2.4	18.7	-0.7	-0.8	1	0.8
Cc1onc(-c2ccccc2Cl)c1C(=O)Nc1ccc(-n2nncc2C(C)(C)C)cc1	1.8	4.3	-0.3	47.8	0.5	1
CCCCCC(=O)NC(NC(=S)N1CCOCC1)C(Cl)(Cl)Cl (stereo not drawn)	21.8	·	-19.0	·	·	·
Cc1cc(C)n(/N=C\c2c(O)ccc3ccccc23)c(=O)c1C(N)=O	-16.3	24.7	14.7	-8.5	1.1	0.8

Assay outcomes (PubChem BioAssay)
